Measurements: PubChem BioAssay (NCI)
The panel holds about 79,000 compounds, 15% with a hit somewhere; the sample as a whole holds those more often. Unmarked numbers belong to inactive results. Active and inactive are the calls of the source. Cut-off read from the data, not from the text of the source: active = growth inhibition above about 70%; inactive = the rest.

Key:
[1] = NCI Yeast Anticancer Drug Screen. Data for the rad50 strain (AID 155);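 note: 0% = growth of vehicle-only cultures of the same strain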; settings: S. cerevisiae rad50 strain growth inhibition, stronger effect = higher value
Procedure, shortened: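 Yeast carrying a defined DNA repair defect were exposed to test compounds, and growth was compared with vehicle-treated controls to give percent inhibition.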

[2] = NCI Yeast Anticancer Drug Screen. Data for the mec2-1 strain (AID 157); settings: S. cerevisiae mec2-1 strain, stronger effect = higher value
Procedure, shortened: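 Compounds were applied to mec2-1 yeast cells. Their growth was then compared with that of vehicle-treated cultures to give growth inhibition.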

[3] = NCI Yeast Anticancer Drug Screen. Data for the sgs1 mgt1 strain (AID 161);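 note: 0% = growth of cultures given vehicle only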; settings: S. cerevisiae sgs1 mgt1 strain, stronger effect = higher value
Procedure, shortened: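 This yeast growth screen uses a strain with defined DNA-repair lesions; compound-treated growth is compared with vehicle-treated growth.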

[4] = NCI Yeast Anticancer Drug Screen. Data for the cln2 rad14 strain (AID 165);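 note: 0% = growth equal to vehicle treated cultures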; settings: S. cerevisiae cln2 rad14 strain, stronger effect = higher value
Procedure, shortened: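 Strain: cln2 rad14 yeast, altered in cell cycle control and DNA damage repair. Read-out: growth inhibition vs vehicle.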

[5] = NCI Yeast Anticancer Drug Screen. Data for the bub3 strain (AID 167); settings: S. cerevisiae bub3 mutant strain, stronger effect = higher value
Procedure, shortened: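 Compounds were applied to a genetically altered yeast strain carrying a cell-cycle control defect. Growth inhibition was scored against vehicle-treated controls.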

[6] = NCI Yeast Anticancer Drug Screen. Data for the mlh1 rad18 strain (AID 175); settings: S. cerevisiae mlh1 rad18 strain growth inhibition, stronger effect = higher value
Procedure, shortened: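 A repair-deficient yeast strain is exposed to test compound, and growth is scored relative to vehicle-treated controls.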

[7] = at 5.0 µM (retest, dose inferred, filed as 0.5)
[8] = at 50.0 µM (retest, dose inferred, filed as 5.0)

| SMILES | growth inhibition [1, 7] | growth inhibition [1, 8] | growth inhibition ([1]; at 50.0 µM) | growth inhibition [2, 7] | growth inhibition [2, 8] | growth inhibition ([2]; at 50.0 µM) | growth inhibition [3, 7] | growth inhibition [3, 8] | growth inhibition ([3]; at 50.0 µM) | growth inhibition [4, 7] | growth inhibition [4, 8] | growth inhibition ([4]; at 50.0 µM) | growth inhibition [5, 7] | growth inhibition [5, 8] | growth inhibition ([5]; at 50.0 µM) | growth inhibition [6, 7] | growth inhibition [6, 8] | growth inhibition ([6]; at 50.0 µM) |
| --- | --- | --- | --- | --- | --- | --- | --- | --- | --- | --- | --- | --- | --- | --- | --- | --- | --- | --- |
| CC(C)(C)c1ccc(Sc2ncnc3ccccc23)cc1 | 4% | 78% (active) | 90.8% (active) | 21% | 90% (active) | 89.3% (active) | 2% | 89% (active) | 89.5% (active) | -1% | 81% (active) | 71.2% (active) | 3% | 90% (active) | 92.5% (active) | -6% | 87% (active) | 91.6% (active) |
| Nc1ccc(-c2nc3ccccc3s2)cc1 | 21% | 96% (active) | 89.8% (active) | 2% | 100% (active) | 91.8% (active) | -3% | 99% (active) | 88.4% (active) | 8% | 85% (active) | 87.6% (active) | -2% | 99% (active) | 86.2% (active) | 10% | 98% (active) | 84.6% (active) |
| O=C(/C=C/c1ccc(Cl)c(Cl)c1)CCN1CCN(CCC(=O)/C=C/c2ccc(Cl)c(Cl)c2)CC1 | 36% | 98% (active) | 82.7% (active) | 38% | 99% (active) | 85.5% (active) | 11% | 99% (active) | 88.1% (active) | 16% | 99% (active) | 86.3% (active) | 14% | 98% (active) | 82% (active) | 44% | 98% (active) | 86.5% (active) |
| Oc1[nH]c2ccccc2c1N=NC(=S)NCc1ccccn1 | 9% | 99% (active) | 77.4% (active) | 2% | 99% (active) | 86.3% (active) | 22% | 98% (active) | 90.9% (active) | 31% | 99% (active) | 90.5% (active) | 3% | 99% (active) | 90.8% (active) | 26% | 99% (active) | 91.8% (active) |
| Cn1c(=O)cc[nH]c1=O | -1% | 3% | 4.85% | 0% | -1% | 3.9% | 0% | 2% | 5.45% | 0% | -1% | -0.75% | 1% | -5% | 98.8% (active) | -5% | 1% | 14.2% |
| Cc1cccc[c]1[Sn]([Cl])([O][Sn]([Cl])([c]1ccccc1C)[c]1ccccc1C)[c]1ccccc1C | 61% | 97% (active) | 88.3% (active) | 46% | 98% (active) | 90.8% (active) | 40% | 98% (active) | 89% (active) | 20% | 96% (active) | 88.3% (active) | 42% | 98% (active) | 88.2% (active) | 85% (active) | 96% (active) | 89.5% (active) |
| CC(Nc1ccc(Cl)c(Cl)c1)c1ccncc1 (configuration not stated) | 1% | 98% (active) | 85.8% (active) | -36% | 95% (active) | 85.8% (active) | -26% | 98% (active) | 79.8% (active) | 32% | 98% (active) | 83.9% (active) | -47% | 99% (active) | 86% (active) | -1% | 98% (active) | 82.6% (active) |
| COc1ccc(C2=NN(c3ccccc3)C[N+](c3ccc(OC)cc3)=N2)cc1 | 22% | 72% (active) | 96.5% (active) | -7% | 51% | 97.5% (active) | 9% | 48% | 97.7% (active) | 10% | 96% (active) | 96.4% (active) | -10% | 99% (active) | 97.7% (active) | 6% | 84% (active) | 96.8% (active) |
| ClC/C=C/c1ccccc1 | 2% | 31% | 68.8% | -1% | 11% | 16.9% | 3% | 15% | 61% | 6% | 1% | -7.2% | 7% | 20% | 37.1% | 3% | 18% | 62.6% |
| COC(=O)c1cc(/C=C/c2ccccc2)on1 | -3% | 3% | -3.75% | 5% | 1% | 0.55% | 2% | 8% | 10.5% | -4% | -14% | 82.2% (active) | 6% | 14% | 2.75% | -3% | 2% | -9.55% |
| Cc1cc(NC(=S)SC(C)C)ccc1Br | 5% | 99% (active) | 99.5% (active) | 0% | 100% (active) | 99.7% (active) | 2% | 99% (active) | 71.8% (active) | -19% | 99% (active) | 98.9% (active) | 7% | 99% (active) | 99.5% (active) | -3% | 99% (active) | 99.3% (active) |
| CCCCCN(CCCCC)CC(=O)OCC1(C)CCCC2(C)C3CCC(C(C)C)=CC3=CCC12 (configuration not stated) | 1% | 22% | -3.45% | 2% | 54% | -9.75% | -3% | 80% (active) | 74.2% (active) | -1% | 39% | -59% | 1% | 73% (active) | -8.05% | 2% | 67% | 28.4% |
| C=CCOC(=O)C(O)C(CC)CCCCC (configuration not stated) | 25% | 92% (active) | 52.9% | 0% | 87% (active) | 46% | 9% | 89% (active) | 76.7% (active) | 10% | 31% | 80.2% (active) | 16% | 91% (active) | 54.4% | 17% | 92% (active) | -3.3% |
| CCCCc1c2c(nc3c1CCCC3O)/C(=C/c1ccccc1)CCC2 (configuration not stated) | 0% | 42% | 50.8% | 0% | 47% | 53.9% | -2% | 67% | 49.9% | -3% | 30% | 59.9% | 3% | 89% (active) | 83.7% (active) | 1% | 71% (active) | 80.3% (active) |
| NC(=O)NCCCCC1NC(=S)N(c2ccccc2)C1=O (configuration not stated) | -5% | -4% | -3.85% | -8% | -16% | -3.45% | -7% | 47% | 29.8% | -3% | -3% | -4.9% | -9% | -7% | 5.05% | -9% | -8% | -12.3% |
| O=C1OCCCN1/N=C/c1ccc([N+](=O)[O-])o1 | 16% | 59% | 82% (active) | 4% | 31% | 55% | 10% | 65% | 84.8% (active) | 2% | 32% | 42.3% | 8% | 62% | 52.3% | 24% | 78% (active) | 89.2% (active) |
| FC(F)(F)c1nc2cc(SSc3cc4nc(C(F)(F)F)[nH]c4cc3Cl)c(Cl)cc2[nH]1 | 1% | 51% | 97.5% (active) | -1% | 85% (active) | 93.2% (active) | 0% | 87% (active) | 95% (active) | -6% | 91% (active) | 65.8% | -18% | 61% | 97% (active) | -12% | 97% (active) | 97.7% (active) |
| N#CC#Cc1cccc(C#CC#N)c1 | 98% (active) | 98% (active) | 98% (active) | 99% (active) | 99% (active) | 98.9% (active) | 99% (active) | 99% (active) | 50% | 99% (active) | 98% (active) | 98.8% (active) | 98% (active) | 98% (active) | 98.9% (active) | 99% (active) | 98% (active) | 99.2% (active) |
| CCOC(=O)/C(=C/c1ccc(Cl)cc1)N(CC)CC | 16% | 15% | 64.3% | -21% | 20% | 55.2% | 2% | 18% | 54.3% | 43% | 58% | 76.2% (active) | 9% | 36% | 64.8% | -13% | -2% | 53.1% |
